Reference: PubChem BioAssay

Legend:
[1] = tested on: Botulinum neurotoxin type F light chain protease (Clostridium botulinum); assay: Clostridium botulinum type F light chain protease inhibitors, microsphere substrate cleavage, validation (AID 588459); conditions: multiplex microsphere protease substrate cleavage assay, flow cytometry; at 10 µM; active compounds read high
[2] = molecular target: Botulinum neurotoxin type A (Clostridium botulinum) (UniProt P0DPI0); assay: BoNT/A light chain protease inhibitors, biochemical, multiplex microsphere flow cytometry, validation set (AID 588460); conditions: at 10 µM, active compounds read high
[3] = molecular target: Lethal factor (Bacillus anthracis) (UniProt P15917); assay: Bacillus anthracis lethal factor inhibition, microsphere flow cytometry protease assay, validation at 10 µM (AID 588461); conditions: multiplex microsphere protease cleavage assay, active compounds read high

Measured: inhibition

CCO/C([O-])=N/c1c[n+](N2CCOCC2)no1
inactive: [1] 0.3% | [2] 0.5% | [3] -5.4%

Fc1ccc(-c2cc(-c3ccccc3)nc(-n3cccn3)n2)cc1
inactive: [1] -6.3% | [2] -0.2% | [3] 2.3%

C[C@]12CC[C@@H]3c4cc(O)c(O)cc4CC[C@H]3[C@@H]1CC[C@@H]2O
inactive: [1] -1% | [2] 1% | [3] -0.8%

NC(=O)c1ccccc1O
inactive: [1] -3.5% | [2] -1.1% | [3] 2.5%

O=C(O)c1ccccc1Nc1cccc(C(F)(F)F)c1
inactive: [1] -4.2% | [2] -0.9% | [3] 1.9%

COc1ccc(-c2onc(C)c2-c2ccc(C(=O)OC(C)C)o2)c(O)c1
inactive: [1] 1.1% | [2] 0.9% | [3] 0.9%

COc1cccc(N2CC(O)=C(c3nc4ccccc4c(=O)[nH]3)C2=N)c1
inactive: [1] -2.2% | [2] -1.1% | [3] -6.2%

CCOC(=O)c1ccc(N2C(=O)C(CC(=O)NC)N(CCc3ccc(OC)c(OC)c3)C2=S)cc1 (stereo not given)
inactive: [1] -0.6% | [2] -0.4% | [3] -10.1%

CC(C)(Sc1cc(C(C)(C)C)c(O)c(C(C)(C)C)c1)Sc1cc(C(C)(C)C)c(O)c(C(C)(C)C)c1
inactive: [1] 0% | [2] -2.2% | [3] -7.4%

COc1ccc(-c2c(C)c3ccc(OCC(C)=O)cc3oc2=O)cc1
inactive: [1] -3.2% | [2] -0.4% | [3] 1.2%

O=C(NCCO)c1ccc(Cl)c(Cl)c1
inactive: [1] -0.2% | [2] -0.6% | [3] -2.2%

CN1CCN(CCCN2c3ccccc3Sc3ccc(C(F)(F)F)cc32)CC1
inactive: [1] 0.3% | [2] -0.5% | [3] -3.1%

CCS(=O)(=O)CCn1c([N+](=O)[O-])cnc1C
inactive: [1] 2.2% | [2] 0.7% | [3] 3.7%

COc1cc(OC)cc(C(C)=O)c1
inactive: [1] -1.9% | [2] -1.3% | [3] -0.1%

Nc1ccc(S(N)(=O)=O)cc1N
inactive: [1] 1.4% | [2] -2.7% | [3] -20%

O=Cc1ccc(N2CCCCC2)cc1
inactive: [1] -0.8% | [2] -0.3% | [3] -1.6%

CCOc1ccccc1Oc1coc2cc(OCC(=O)O)ccc2c1=O
inactive: [1] 0% | [2] 1.4% | [3] 0.2%

CC(C)NC(=O)c1ccc(C(C)C)cc1
inactive: [1] -2.3% | [2] -1.2% | [3] -2.8%

COc1ccc(C(=O)Nc2cccnc2)cc1C(=O)Nc1cccnc1
inactive: [1] 2.9% | [2] 1.3% | [3] -0.7%

O=C(O)CCSc1nc2ccccc2s1
inactive: [1] -0.7% | [2] -1.2% | [3] -9.8%

CC(NC(=O)c1cccnc1)C(=O)O (stereo not given)
inactive: [1] -0.3% | [2] -0.4% | [3] -4.7%

CC(=O)c1cc2c(cc1NC(=O)c1ccco1)OCCO2
inactive: [1] -1.7% | [2] -1.3% | [3] -1.9%

COc1ccc(CCn2c(C)nc3c(c(=O)c4ccccc4n3C)c2=O)cc1
inactive: [1] 3.4% | [2] 0.2% | [3] 5.5%

O=C1CC[C@@H](CN(Cc2ccccc2)Cc2cn[nH]c2-c2cc3ccccc3o2)N1
inactive: [1] 3.7% | [2] 1.2% | [3] -0.2%

CO[C@@H]1O[C@@H]2COC(c3ccccc3)O[C@@H]2[C@@H](OC)[C@@H]1O (stereo not given in full)
inactive: [1] 1.6% | [2] -0.6% | [3] 2.5%

COc1cc(CO)ccc1OCc1nnnn1-c1ccc(C)cc1
inactive: [1] -0.2% | [2] -1% | [3] -8.2%

Nc1ccc(N)c(C(=O)O)c1
inactive: [1] -6.1% | [2] -14% | [3] -7.2%

COc1ccc(O)c(N)c1
inactive: [1] -8.6% | [2] -3.6% | [3] -19.6%

CN(C)[C@@H]1C(=O)C(C(=O)NCN2CCCC2)=C(O)[C@@]2(O)C(=O)C3=C(O)c4c(O)cccc4[C@@](C)(O)C3CC12 (stereo not given in full)
inactive: [1] -4.8% | [2] -5.7% | [3] -8.3%

CC1=C(/C=C/C(C)=C/C=C/C(C)=C/C(=O)O)C(C)(C)CCC1
inactive: [1] 0.8% | [2] -0.1% | [3] 0.4%
